# According to PubChem BioAssay AID687014 (The Scripps Research Institute Molecular Screening Center, 2013):
# In all, about 370,000 compounds went through this assay and about 6,800 (1.8%) were called active. This is one part of a sample in which actives are shown more often than they occur.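 How the source made its calls: active means activation above a cutoff set at the mean of all screened compounds plus 3 SD (cut at about 10% in these data); inactive means the rest.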
# Tested on: Nuclear hormone receptor DAF-12 (Heterodera glycines), GAL4 fusion
# Experiment: hgDAF-12 GAL4 fusion reporter activation – cell-based, luminescence, HEK293, UAS-luciferase, primary screen (AID 687014);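 further: 0% = DMSO wells and 100% = sodium butyrate wells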
# Conditions: HEK293 GAL4-hgDAF12 UAS-luciferase reporter, agonist luminescence; at 6.8 µM; hits give high values; normalized to butyrate control
row,SMILES,activation
1,Cc1ccc(-c2nnc(-n3nnc4ccccc43)c3ccccc23)cc1,0.07% (inactive)
2,CC(C)c1cccc(-c2csc(C(O)c3ccccc3)n2)c1 (centres undefined),5.67% (inactive)
3,Cc1ccc2c(c1)N(CC(=O)N1CCC(C)CC1)C(=O)c1cccnc1O2,-1.52% (inactive)
4,COc1ccccc1CCNS(=O)(=O)c1cc2c3c(c1)C(C)C(=O)N3CCC2 (centres undefined),-1.65% (inactive)
5,COc1ccccc1C(=O)CSc1nnc(-c2ccccn2)n1-c1ccccc1,-5.4% (inactive)
6,CC1CCN(C(=O)c2ncn3c2C(=O)N[C@@H](C)C3)CC1,0.1% (inactive)
7,O=C(COc1cccc(F)c1)Oc1ccc(C(=O)c2ccccc2)cc1,3.93% (inactive)
8,COC(=O)[C@@]12CCCCC=C1N(CCc1ccc(Cl)cc1)C(=O)[C@H]2CC(=O)NCc1ccc(OC)c(OC)c1,-3.28% (inactive)
9,O=C(NNC(=O)c1csc(-c2cccnc2)n1)Nc1ccc(Cl)cc1,-2.54% (inactive)
10,CCOC(=O)c1cc(-c2ccc(Cl)s2)nc2c1c(C)nn2C,-0.72% (inactive)
11,COc1ccc(-c2csc(Nc3ccccn3)n2)cc1,16.9% (active)
12,Cc1ccc(-c2noc(CNC(=O)c3ccoc3C)n2)cc1,-0.34% (inactive)
13,COc1ccc(NC2=CC(=S)NC(C)(C)C2)cc1,1.03% (inactive)
14,C[C@H]1CCC/C=C/C(=O)c2c(O)cc(O)cc2CC(=O)O1,-13.8% (inactive)
15,COC(=O)[C@]12C[C@H](CC(=O)NCCc3ccccc3OC)C(=O)N(Cc3ccco3)C1=C[C@H](C(C)C)O[C@@H]2C1CC1,1.21% (inactive)
16,O=C(Nc1ccc(Cl)cn1)c1ccc2c(c1)OCCO2,18.1% (active)
17,O=C(/C=C/c1cnc2ccccc2n1)NC1CCCCCC1,11.9% (active)
18,COC(=O)[C@]12C[C@H](CC(=O)NCCC(C)C)C(=O)N(CCc3ccc(OC)c(OC)c3)C1=C[C@H](C(C)(C)C)O[C@@H]2C,0.69% (inactive)
19,O=C(CCc1ccccc1)Nc1ccc(NC(=O)C2CC2)nc1,-1.22% (inactive)
20,Nc1[nH]c(C(=O)c2ccccc2)c(-c2ccc(Cl)cc2Cl)c1C(=O)c1ccccc1,0.29% (inactive)

row,SMILES,activation
1,O=C(C=CC(=O)Nc1ccc(F)cc1F)Nc1ccc(F)cc1F,-0.27% (inactive)
2,Cc1ccc(-c2csc(-c3c[nH]c4ccccc34)n2)cc1,13.1% (active)
3,COC(=O)C[C@H]1C=C[C@@H](NS(=O)(=O)c2ccc(C)cc2)[C@@H](CO)O1,3.19% (inactive)
4,Cc1ccc(NC(=O)Nc2cc(C)nn2-c2ccccc2)cc1,0.6% (inactive)
5,Cc1noc(C)c1CCC(=O)N1CCCC(CO)(Cc2ccccc2)C1 (centres undefined),9.68% (inactive)
6,CCOC(=O)c1c(C)[nH]c(C2=NNC(=NC(C)COC)SC2)c1C (centres undefined),12.9% (active)
7,O=C(NC(CC(=O)N1CCN(c2ccccc2)CC1)c1ccccc1)c1ccccc1Cl (centres undefined),-0.02% (inactive)
8,COc1ccc(CN(C)Cc2nc3cc(OC)c(OC)cc3c(=O)[nH]2)c(OC)c1,-1.81% (inactive)
9,O=C(NC1CCCCN(Cc2cccc(C(F)(F)F)c2)C1=O)c1ccccc1I (centres undefined),-2.42% (inactive)
10,COc1ccc(-n2c(C)nn(CC3CC3)c2=O)cc1,-0.88% (inactive)
11,COc1ccnc(NC(=S)N2CCN(c3ncc(C(F)(F)F)cc3Cl)CC2)c1,2.05% (inactive)
12,O=C1NC[C@H](CCCCN2C[C@H](Cc3ccc(O)cc3)N(CCc3ccccc3)C(=O)C2=O)N(CCc2ccccc2)C1=O,-1.46% (inactive)
13,O=C(c1cccs1)N1CCCC(c2nc(-c3ccc(F)cc3)no2)C1 (centres undefined),3.47% (inactive)
14,CCNc1nc(-c2cc3ccccc3o2)cs1,12.5% (active)
15,CC(=O)OC[C@@H]1CN(Cc2ccccc2)C[C@H](n2cnc3c(NCc4ccco4)ncnc32)O1,1.43% (inactive)
16,Cc1ccc(C)c(NC(=O)CCS(=O)(=O)c2ccccc2)c1,-2.63% (inactive)
17,CCCCNc1ccc(C(=O)Nc2cccc(C)n2)cc1[N+](=O)[O-],1.4% (inactive)
18,CCN1C(=O)N[C@@H]2C[C@H](C(=O)N3CCCC3)[C@H](C)[C@H](c3ccccc3)C[C@@H]21,5.37% (inactive)
19,CCc1c(C)c2c(C)[nH]nc2oc1=O,-1.18% (inactive)
20,CN(C)c1ccc(NC(=O)NC2CCCCN(Cc3ccc(Cl)cc3)C2=O)cc1 (centres undefined),-1.5% (inactive)

row,SMILES,activation
1,CN[C@H]1C[C@H]2c3cc(N4CCOCC4)ccc3CCN2C[C@H]1[C@H](C)O,-0.47% (inactive)
2,CCN(CC)C(=O)CSc1nc2ccccc2o1,4.9% (inactive)
3,CC(=O)Nc1ccc(NC(=O)CSc2nnnn2C2CCCCC2)cc1,0.66% (inactive)
4,COc1ccc(Nc2ncc(F)c(N3CCOCC3)n2)cc1,18.6% (active)
5,CCOC(=O)c1csc(CCNC(=O)c2oc3c(Cl)cc(C)cc3c2C)n1,1.98% (inactive)
6,Cc1ccc(C)c(C(C)NC(=O)C2CCCO2)c1 (centres undefined),-0.46% (inactive)
7,CC1CCCCC1NC(=O)Cn1c(=O)cnc2ccccc21 (centres undefined),-0.26% (inactive)
8,CN(CCNC(=O)c1cc2c(-c3ccccc3F)nn(C)c2s1)C1CCCCC1,4.97% (inactive)
9,CCOc1cccc(C(=O)Nc2cnn(Cc3ccccc3)c2)c1,2.99% (inactive)
10,C=CCc1c(C)nc2cc(-c3ccccc3)[nH]n2c1=O,11.2% (active)
11,Cc1ccc(-n2ncc3c(=O)n(-c4ccc(C)c(C)c4)c(-c4ccco4)nc32)cc1,3.84% (inactive)
12,CC(C)(C)NS(=O)(=O)c1ccc(NC(=O)C2CCCO2)cc1 (centres undefined),-2.61% (inactive)
13,CCOc1ccc(C(=O)Nc2ccc(CN3CCOCC3)cc2)cc1Cl,-0.68% (inactive)
14,COC(=O)N1Cc2ccnnc2CC1c1ccccc1Br (centres undefined),0.66% (inactive)
15,c1csc(-c2nc(-c3ccncc3)no2)c1,10.9% (active)
16,N/C(=N\OC(=O)Cc1ccc([N+](=O)[O-])cc1)c1ccccn1,5.64% (inactive)
17,CCCCOc1ccc(-c2nnc(-c3ccco3)o2)cc1,11.3% (active)
18,CC(C)(C)c1ccc(CSc2nnc(-c3cccs3)o2)cc1,5.74% (inactive)
19,O=C(CCOc1ccccc1)NCc1ccccc1,0.5% (inactive)
